KLF5 inhibitor – inhibitors of KLF5 expression; DLD-1 KLF5 promoter-luciferase reporter, luminescence; inhibition, % at 5 µM; 290,000 tested, 0.23% active;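 active = inhibition above a per-plate limit of that plate's mean compound inhibition plus 3 SD, cut at about 60% in these data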;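 note: 0% = DMSO wells and 100% = LY294002 at 200 µM; higher means less KLF5 promoter-driven luciferase light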
IEC-6 cytotox – kills IEC-6 intestinal cells in KLF5 counter-screen; inhibition, % at 5 µM; 290,000 tested, 0.78% active; AID 1825; IEC-6 cytotoxicity, luminescence viability; in the data active = inhibition above about 22%;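 note: 0% = plate median of test compound wells and 100% = cytotoxic reference compound wells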
CSC inhib – cancer stem cell inhibition. inhibition, % at 7.5 µM. cancer stem cell-like cells viability, luminescence. 300,000 tested, 1.1% active. AID 2717; in the data active = inhibition above about 75%; inconclusive = no clear call, values can overlap the other calls; tested in HMLE shEcad cells
SKKanGAS inh – inhibitors of SKKanGAS S. pyogenes growth in kanamycin (SK-promoter or general growth effect) | BacTiter-Glo, 6 h | inhibition, % at 7.5 µM | 300,000 tested, 1.3% active | AID 1662;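 active = mean replicate score, as percent of positive control median, at least 50; inconclusive = mean below 50 but one replicate at or above 50; inactive = mean and every replicate below 50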;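 note: strain carries kanamycin resistance gene driven by streptokinase promoter and grows in 40 µg/ml kanamycin; loss of luminescence reflects streptokinase promoter inhibition or plain growth inhibition; 0% = median of DMSO wells and 100% = positive control at its reference dose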
aSyn UTR inh – MLPCN primary screen, SNCA 5' untranslated region; alpha-synuclein 5'UTR reporter, inhibitor activity; inhibition, % (tested at 7.5 µM); 300,000 tested, 0.82% active; AID 1813; in the data active = inhibition above about 60%; inconclusive = no clear call, values can overlap the other calls;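 note: H4 neuroglioblastoma cells stably carrying SNCA 5'UTR luciferase fusion; 0% = DMSO wells and 100% = positive control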
Numbers without * were called inactive; ? = inconclusive; · = no result shown. Sampled rows, rich in hits. Any-hit rate of the full collection: about 3%.

SMILES | KLF5 inhibitor | IEC-6 cytotox | CSC inhib | SKKanGAS inh | aSyn UTR inh
COc1ccc(N2CCN(Cc3nc(N)nc(Nc4ccc(C)c(Cl)c4)n3)CC2)cc1 | -12 | 16 | 3 | 74* | 51
O=C(NCc1cccnc1)c1ccc(S(=O)(=O)N2CCCCC2)cc1 | 0 | -4 | -12 | -5 | 20
COc1ccc(N2CCN(C3CC(=O)NC3=O)CC2)cc1 (stereo not given) | 5 | -4 | 0 | 15 | 6
O=C(c1cccnc1)N1CCC(Oc2ccc(C(=O)N3CCCC(O)C3)cc2)CC1 (stereo not given) | -24 | 8 | 1 | -6 | -10
CC(C)c1ccc2nc3sc(C(=O)N4CCc5ccccc5C4)c(N)c3cc2c1 | -19 | 2 | · | 54* | -62
COc1ccc(/C=N/OCC(=O)N=Nc2c(O)[nH]c3ccc(Br)cc23)cc1OC | 14 | 4 | -10 | 15 | -29
CC(C)(C)c1nnc(N/N=C/c2ccccc2O)n(N)c1=O | 19 | -3 | · | 24 | 110*
CCSc1nc(-c2ccccc2)nc(C(Cl)Cl)n1 | -13 | 4 | 100* | -7 | 123*
Cc1ccc(N/C=C/C(=O)c2ccc(C)cc2)cc1 | -26 | -8 | -1 | -1 | -241
O=C(NC1CCCC1)C(c1ccc(F)cc1)N(Cc1ccc(F)cc1)C(=O)CCl (stereo not given) | -8 | -2 | -10 | -7 | -15
Cn1c(Sc2ccccc2Cl)c(C=O)c2ccccc21 | 25 | 1 | 16 | 57* | 39
Cc1cccc(CC(Cc2nc3ccccc3[nH]2)c2nc3ccccc3[nH]2)c1 (stereo not given) | 8 | 1 | -13 | 61* | -13
CCOC(=O)c1cnc2cc(F)c(F)cc2c1N1CCOCC1 | -13 | 1 | -15 | 0 | 33
N#Cc1c([N+](=O)[O-])cc([N+](=O)[O-])cc1S(=O)(=O)Cc1ccccc1 | · | · | 125* | · | ·
Cc1cc(N/N=C/c2ccccc2O)c2ccccc2n1 | -56 | -4 | 22 | -1 | -113
CCOc1ccc(S(=O)(=O)N2CCCC(C(=O)NCC3CCCO3)C2)cc1 (stereo not given) | -25 | -1 | -23 | -5 | -15
O=C(Nc1cc(C(F)(F)F)ccc1N1CCCC1)C1CCCO1 (stereo not given) | · | · | -3 | · | ·
CC(C)OC(=O)/C(C#N)=C/c1cn(Cc2ccccc2)c2ccccc12 | -21 | -3 | 47 | 4 | 75*
Cc1cccc(N/N=C/c2ccccc2O)c1 | -27 | 5 | 94* | 3 | -182
CCCC(O)(c1ccc(Cl)cc1)C(CN1CCOCC1)c1ccccc1 (stereo not given) | -19 | -4 | · | -5 | 15
CC1(C)[C@@H](O)CC[C@]2(C)C3C(O)C=C4[C@H]5C[C@@](C)(CO)CC[C@]5(C)CC[C@]4(C)[C@]3(C)CC[C@@H]12 (stereo not given in full) | · | · | 126* | 99* | 11
O=C(COc1ccc(Cl)cc1Cl)Nc1ccc(CN2CCOCC2)cc1 | -17 | 1 | -28 | 103* | -9
CCc1nc2sc3c(c2c(=O)o1)CCCC3 | 11 | 0 | 11 | -7 | -10
Cc1c(Cl)c(C(F)F)nn1CC(=O)NC1C(=O)N2C(C(=O)O)=C(CSc3nnnn3C)CSC12 (stereo not given) | -9 | -7 | · | 119* | -24
O=S(=O)(Nc1cc2nc3ccccc3nc2n1Cc1ccccc1)c1ccc(Cl)cc1 | -51 | -3 | 112* | 48 | 8
SMILES | KLF5 inhibitor | IEC-6 cytotox | CSC inhib | SKKanGAS inh | aSyn UTR inh
Nc1nc(CN2CCN(c3ccccc3)CC2)nc(N2CCCc3ccccc32)n1 | -11 | 4 | · | 88* | 31
COc1cc2c(cc1OC)-c1cc(NC3CCCCCCC3)nc(=O)n1CC2 | -22 | 0 | · | 10 | 70*
Brc1cc2c(cc1C1Nc3ccccc3C3C=CCC31)OCO2 (stereo not given) | -3 | -14 | -11 | 64* | -13
CCOc1ccc(Oc2ccc(NS(=O)(=O)c3cc(C(=O)O)ccc3Cl)cc2)cc1 | · | · | 10 | · | ·
CC12CCC(C/C1=N\N=C1\NC(=O)/C(=C\c3cccc(Br)c3)S1)C2(C)C (stereo not given) | -33 | -5 | 105* | 104* | 13
O=C(NCC1CCCO1)c1cc2ccccc2cc1O (stereo not given) | · | · | -6 | 10 | -125
Cc1ccc(-c2cc(-c3ccc(F)cc3)nc(N)c2C#N)o1 | -25 | -1 | 31 | 9 | 63*
S=C(Nc1ccccc1)N1CCC(Cc2ccccc2)CC1 | 9 | 7 | -10 | 3 | -10
COc1ccc(N2CCc3c(C)nc4c(OC)cccc4c32)cc1 | 57 | 70* | 55 | 1 | 89*
CCOc1ccccc1NC(=O)Nc1ccc(Br)cc1C | -11 | -1 | 7 | -9 | 21
CCCCCCCCCC[N+](C)(C)CC/C=C1/c2ccccc2Sc2ccc(Cl)cc21 | -29 | -2 | 106* | 95* | 19
O=C(c1cccc(COc2ccc(Cl)cc2Cl)c1)N1CCN(c2ccccn2)CC1 | -87 | 3 | 9 | 53* | -164
COc1ccc(-c2cn3c(C)c(C(=O)Nc4ccncc4)sc3n2)cc1 | -61 | 2 | 0 | -2 | -34
S=C(NNc1nc(Nc2ccccc2)nc(N2CCCCC2)n1)NC1CCCCC1 | -6 | -1 | -10 | 60* | -14
CCN(CC1CCCO1)C(=O)CCc1nnc(CCc2ccccc2OC)o1 (stereo not given) | -31 | -2 | -3 | -1 | 5
O=C(Nc1ccccc1C(F)(F)F)c1c(F)cccc1Cl | -17 | 1 | -10 | 2 | 15
O=C(CN1C(=O)/C(=C/c2ccccc2)SC1=S)NNC(=O)c1ccccc1O | -9 | -1 | -10 | 33 | 8
C[C@@H](CSc1ccccc1)CN1CC[C@H](O)CCC1=O | 6 | -6 | -5 | -2 | -5
CCOC(=O)c1cnc(-n2cc(C)cn2)nc1Nc1ccccc1OCC | -3 | 4 | 11 | 90* | 38
Cn1c(=N)n(CC(=O)c2ccc(Cl)c(Cl)c2)c2ccccc21 | 41 | 11 | 8 | 13 | 81*
c1ccc(-c2nnc3sc(CN4CCc5ccccc54)cn23)cc1 | 14 | 8 | 76* | 9 | 3
CCc1ccc(CNC(=O)CCCC(=O)n2nc(C)c3ccccc32)cc1 | -21 | -7 | 1 | -7 | -3
Cc1ccc(-c2[nH]c3cc(C(N)=O)ccc3c(=O)c2O)cc1 | · | · | · | -1 | -21
Cc1cc(-c2nc(-c3ccc(C(C)(C)C)cc3)no2)no1 | -84 | 2 | -7 | -1 | -171
Cc1ccc(Nc2nc(N)c([N+](=O)[O-])c(NCc3ccco3)n2)cc1C | -53 | 5 | 84* | 60* | -55
COc1ccc([N+](=O)[O-])cc1NS(=O)(=O)c1cccc(C(=O)O)c1 | -20 | -1 | -19 | -7 | 13
CCOC(=O)C1=CC[C@H]2c3c(c4ccccc4n3C)C(=O)C1N2C(=O)OC(C)(C)C | · | · | 9 | · | ·
